Measured values as given in the supplement of paper PMC13380429.
Values without a mark were called inactive.

Test system: Vero E6 infected with SARS-CoV-2
Assay: inhibition of SARS-CoV-2 cytopathic effect; higher = more antiviral protection, active = above 15
Conditions: 48 h

Structure (SMILES) | inhibition of SARS-CoV-2 cytopathic effect (1 nM) | inhibition of SARS-CoV-2 cytopathic effect (8.33 nM) | inhibition of SARS-CoV-2 cytopathic effect (100 nM) | inhibition of SARS-CoV-2 cytopathic effect (833.33 nM) | inhibition of SARS-CoV-2 cytopathic effect (10000 nM)
O=C(Nc1c[nH]nc1-c1nc2ccc(CN3CCOCC3)cc2[nH]1)NC1CC1 | 0.02% | -0.1% | 0.35% | 0.87% | -5.1%
O=C(O)CNC(=O)C(CS)Cc1ccccc1 (stereo not given) [thiorphan] | -4.27% | -1.61% | -5.99% | -4.04% | -6.09%
O=C(O)Cc1cccc2c(=O)cc(-c3ccccc3)oc12 [mitoflaxone] | 1.27% | 0.65% | 1.42% | 1.5% | 0.08%
c1ccc(N2CCN(Cc3nc4ccccc4[nH]3)CC2)nc1 | 3.44% | 2.21% | -0.12% | 0.36% | -0.76%
Cc1ccc(F)c(NC(=O)Nc2ccc(-c3cccc4[nH]nc(N)c34)cc2)c1 [linifanib] | -2.72% | -3.15% | -4.95% | -2.75% | -2.71%
Cc1cc2nc3c(=O)[nH]c(=O)nc-3n(C)c2cc1C=O | 0.98% | -1.25% | -1.28% | 2.07% | 1.18%
FC(F)(F)c1ccccc1-c1cc(C(F)(F)F)c2[nH]c(C3=NOC4(CCCCC4)C3)nc2c1 | -0.82% | 0.77% | -0.98% | -2.13% | -3.97%
CN1C(=O)CC(C)(c2ccccc2)C1=O (stereo not given) [methsuximide] | -1.1% | 0% | 1.03% | 0.88% | -0.14%
CC(C)C[C@H](NC(=O)[C@@H](O)[C@H](N)Cc1ccccc1)C(=O)O [ubenimex] | -0.51% | -0.09% | 2.6% | 0.25% | 1.71%
Cn1cc(C2=C(c3ccc(Cl)cc3Cl)C(=O)NC2=O)c2ccccc21 | 2.26% | 6.22% | 4.19% | 1.47% | 20.8% (active)
Cc1cc(O)c(-c2ccc([C@@H](C)CN)cc2)c2c1[nH]c(=O)c1sccc12 | -2.25% | -1.13% | -0.22% | 3.77% | -23.9%
CC[C@@H](CO)NCCN[C@@H](CC)CO [ethambutol] | 3.83% | 4.26% | 4.86% | 5.12% | 2.55%
O=C1NC(=O)/C(=C/c2cccc(C(F)(F)F)c2)S1 | 0.25% | 2.25% | 1.98% | -0.59% | -1.22%
O=[N+]([O-])c1cccc2c(Br)n[nH]c12 [3-bromo-7-nitroindazole] | 0.35% | 2.23% | 0.07% | -3.48% | -0.25%
O=C(N[C@@H](Cc1c[nH]c2ccccc12)C(=O)O)c1ccc(Cl)cc1 [benzotript] | 1.07% | 1.9% | 2.83% | 2.01% | 3.35%
CN1[C@H]2C[C@H](OC(=O)[C@H](CO)c3ccccc3)C[C@@H]1[C@@H](O)C2 [anisodamine] | 1.04% | 2.56% | 3.99% | 5.76% | 3.66%
CCOC(=O)[N-]c1c[n+](N2CCOCC2)no1 [molsidomine] | -0.39% | 1.12% | 2.15% | 1.58% | -0.19%
Cc1cc2c(OCC(CNC(C)(C)C)OC(=O)c3ccccc3)cccc2[nH]1 (stereo not given) [bopindolol] | -0.9% | -1.91% | -0.64% | 0.54% | 0.29%
CC1(C)S[C@@H]2[C@H](NC(=O)[C@H](C(=O)O)c3ccsc3)C(=O)N2[C@H]1C(=O)O [ticarcillin] | -0.59% | -1.04% | -1.79% | 0.92% | -2.66%
